RORg inh: ROR gamma (mouse) transcription inhibition; Potency, µM (highest dose often 53.6 µM), inactives show top-dose activity change, negative = inhibition, usual class: inhibitors; AID 2551; Drosophila S2 Gal4-RORgamma UAS-luciferase reporter, 20 h; 310,000 compounds, 5.4% hits; P51450; note: nearly all actives have a fitted effect of over 60% in size
Target sequence (P51450 whole entry, looked up, the tested form may be a part): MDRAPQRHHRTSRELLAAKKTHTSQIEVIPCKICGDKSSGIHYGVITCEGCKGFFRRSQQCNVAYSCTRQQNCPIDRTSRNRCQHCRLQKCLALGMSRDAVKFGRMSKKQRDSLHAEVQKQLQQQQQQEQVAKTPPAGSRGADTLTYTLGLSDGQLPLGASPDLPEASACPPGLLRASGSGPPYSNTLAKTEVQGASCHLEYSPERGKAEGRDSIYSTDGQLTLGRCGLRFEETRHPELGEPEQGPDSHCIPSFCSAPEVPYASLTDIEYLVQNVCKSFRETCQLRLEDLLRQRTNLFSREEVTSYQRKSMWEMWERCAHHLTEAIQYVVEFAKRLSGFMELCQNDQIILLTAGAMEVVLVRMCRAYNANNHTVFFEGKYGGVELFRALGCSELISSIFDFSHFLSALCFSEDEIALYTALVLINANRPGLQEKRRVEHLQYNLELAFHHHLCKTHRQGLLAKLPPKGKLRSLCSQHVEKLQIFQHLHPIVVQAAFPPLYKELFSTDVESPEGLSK
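Using a luciferase readout, inhibitors were identified by reduced reporter activity in Drosophila cells coexpressing a copper-inducible Gal4–ROR gamma fusion and UAS-driven Photinus luciferase, incubated 20 hr after 700 uM copper sulfate.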
Luc counter: counter-screen: inhibitors of Kinase-Glo firefly luciferase; Potency, µM (titrated, usually from 38.3 µM), for the others: at the highest dose activity change, negative = inhibition, hits mostly inhibitors; Kinase-Glo luciferase, ATP luminescence, 8 min; 200,000 compounds, 0.28% hits; Q27757; note: nearly all actives have a fitted effect of over 60% in size
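Substrate mix (final 50 mM imidazole pH 7.2, 50 mM KCl, 7 mM MgCl2, 10 uM ATP, 0.01% Tween 20, 0.05% BSA) plus pin-tool compound, then Kinase-Glo detection mix; 8 min ambient, luminescence read.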
Gal4-VP16 FLuc: counter-screen for ROR gamma inhibitors: Gal4-VP16 reporter | 310,000 compounds, 3.5% hits | Potency, µM (highest dose often 53.6 µM), for the others: top-dose activity, negative = inhibition, most hits filed as inhibitors | AID 2546 | Drosophila S2 Gal4-VP16 UAS-luciferase, luminescence, 20 h;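 note: Gal4-VP16 expression switched on by copper sulfate through the metallothionein promoter; nearly all actives have a fitted effect of over 50% in size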
* marks the source's active call; other numbers are inactive results; u = inconclusive; x = no result shown; [ ] = another dose, or the depositor's remark. This is a sample that favours compounds with a hit; in the whole collection about 6.2% have one here. Calls come from the whole dose curve; as a rule, active = well fitted curve in the direction sought with a large enough effect; inconclusive = small, poorly fitted or top-dose-only effect, or another doubt; inactive = no such curve, though single readings can be large; an effect the other way counts as inactive or inconclusive. % is set by controls: 0 for no effect and ±100 for the full control effect; potency is the fitted concentration of half-maximal effect.

SMILES	RORg inh	Luc counter	Gal4-VP16 FLuc
CC1=CC(C)(C)n2c(O)c(N=NC(N)=S)c3cccc1c32	1.1µM*	-1%	2µM*
COc1ccc(OC)c(NC(=S)NN2CCN(C)CC2)c1	-6%	2%	6%
CCC/C=C(\CCC)C(NC(=O)c1cccs1)c1ccc(C(F)(F)F)cc1 (stereo not given)	u	-5%	-8%
Cc1ccc(C)c(Cn2nnc3c(=O)[nH]c(C(=O)NCc4ccco4)nc32)c1	7%[10 µM]	0%	1%
O=C(O)c1ccccc1	-19%	x	-18%
O=C(Nc1nccs1)C1CC(=O)N(c2ccccc2)C1 (stereo not given)	12%	x	1%
CC(C)(C)OC(=O)NCCCC[C@H](NC(=O)c1nc[nH]c1C(=O)NCc1ccc(CNC(=O)OC(C)(C)C)cc1)C(=O)OC(C)(C)C	u	x	2%
CSc1cccc(NC(=S)N(Cc2ccc(C)cc2)Cc2cccnc2)c1	5µM*	1%	u
COc1ccc2[nH]cc(S(=O)(=O)c3ccc(F)cc3)c(=O)c2c1	28%	0%	u
Cc1cc(C)n(-c2nc(C)nc(NCc3ccccc3)n2)n1	1.6µM*	2%	5.6µM*
O=c1c2ccccc2[nH]c(=S)n1CCc1ccccc1	1.6µM*	-4%	3.2µM*
CCOc1cccc(-c2c(C(=O)N/N=C/c3ccc(C)s3)nnn2-c2nonc2N)c1	2.5µM*	x	4µM*
O=S1(=O)C2CC3C=CC2(CN1Cc1cccc(F)c1)O3 (stereo not given)	-18%	x	11%
CCOC(=O)c1sc(NC(=S)NC(=O)c2cccc(OC)c2)nc1C	8.9µM*	x	u
O=C(O)c1ccc(/C=N/Nc2ncc(Cl)cc2Cl)cc1	26%	x	0%
O=C(Cc1csc(Nc2nc(=S)[nH]c3ccccc23)n1)NCc1ccc(Cl)cc1	3.5µM*	-4%	10µM*
COC(=O)c1c(C)oc2ccc(N(C(=O)c3ccncc3)S(=O)(=O)c3ccc(C)cc3)cc12	-39%	-5%	7.1µM*
COC(=O)c1ccc(C(NC(=O)OCc2ccccc2)/C(=C/[C@@H](C)C(=O)N(C)C)c2cccnc2)cc1 (stereo not given in full)	1%	2%	-9%
COc1ccc(C(=O)NNC(=O)c2ccccn2)cc1	7.1µM*	0.63µM*	5.6µM*
Cc1c(C(=O)NCCSCc2cccc(C(F)(F)F)c2)cnn1-c1ccc(F)cc1	42%	x	6%
Cc1cccc(Oc2cc(NC(=O)Cn3cnc([N+](=O)[O-])n3)cc([N+](=O)[O-])c2)c1	u	-1%	u
COc1ccc(OC)c(NC(=O)CSc2nncc3ccc(OC)c(OC)c23)c1	2%	x	u
CN(C)CCCN(C(=O)c1ccc2c(c1)OCCO2)c1nc2cc3c(cc2s1)OCO3	-7%	x	4%
CS(=O)(=O)N1CCC(C(=O)NCc2ccc(F)cc2)CC1	2%	1%	5%
S=c1[nH]nc(Nc2cccc(Cl)c2)s1	-38%	x	-9%
SMILES	RORg inh	Luc counter	Gal4-VP16 FLuc
CCOC(=O)c1c(NC(=S)Nc2cc([N+](=O)[O-])ccc2OC)sc2c1CCCCC2	5.6µM*	5%	4µM*
CCOc1ccc(-c2nc(CSCC(=O)NCc3ccco3)c(C)o2)cc1	-38%	-3%	25µM*
COc1cc([N+](=O)[O-])cc(/C=N/NC(=O)c2cc(-c3ccccc3)nc3ccccc23)c1O	2µM*	x	4.5µM*
O=C1C(=O)c2ccccc2C(O)=C1C1CCC(c2ccc(Cl)cc2)CC1 (stereo not given)	13µM*	-10%	5µM*
Cc1n[nH]c(=O)n1-c1ccc(C(C)(C)C)cc1	2%	-1%	-9%
O=C(NCc1ccc(Cl)cc1)c1ccc(CSc2nc3ccncc3[nH]2)cc1	15%	x	-16%
Cc1nc2ccccc2c(=O)n1NC(=O)/C=C/c1ccccc1Cl	-2%	-5%	-5%
Cc1ccc(N(C)C(=O)c2cc(S(=O)(=O)N3CCCC3)cn2C)cc1	1%	x	-1%
O=C(/C=C/c1ccc(NC(=O)c2ccccc2-c2ccccc2C(=O)O)cc1)c1ccccc1	11µM*	x	u
COc1cc(OC)c2c(c1)OC(c1ccccc1)CC2=O (stereo not given)	23%	-1%	-12%
Cc1ccc(OCC(=O)NCCc2nc3ccccc3[nH]2)c(C)c1	1%	-1%	-6%
CCC(=O)N1CCc2cc(S(=O)(=O)CCC(=O)NCc3cccc(OC)c3)ccc21	-16%	x	4%
Cc1ccc(/C=C/c2ccc3cccc(O)c3n2)s1	14µM*	x	u
CC1CCc2sc(C(=O)NN)cc2C1 (stereo not given)	26%	x	-9%
O=C(CC(Nc1ccccc1)C(=O)O)c1ccccc1 (stereo not given)	11µM*	u	7.9µM*
COc1ccc(/C=N/Nc2nc(C)cc(-c3ccccc3)n2)c(OC)c1	10µM*	x	11µM*
CN1CCN(Cc2ccc(OCc3ccccc3)cc2)CC1	-3%	0%	-11%
COC(=O)[C@@H]1CCCN1C(=O)c1ccc(OC2CCN(Cc3ccccn3)CC2)cc1	-10%	x	-6%
COc1ccc(CCNS(=O)(=O)c2cc(C(=O)O)c(Cl)cc2Cl)cc1	-7%	4%	5%
Cc1ccccc1NCc1ccc(O)c2ncccc12	11µM*	-2%	11µM*
COc1cccc(F)c1C(C[N+](=O)[O-])c1c(N)n(C)c(=O)n(C)c1=O (stereo not given)	7.1µM*	x	11µM*
COc1ccc(OCc2nc(-c3ccc(F)c(F)c3)cs2)cc1	38%	x	-9%
O=C(NC1=NCCS1)c1ccc(OCC2CCCO2)cc1 (stereo not given)	u	-6%	u
Cc1cc(O)cc(O)c1C(=O)OC1(C)C(=O)C=C2C=C(/C=C/C(=O)O)OC=C2C1=O (stereo not given)	-5%	0%	-10%
O=C(O)/C=C1\CCCc2ccccc2[C@H]1O	2%	3%	-10%
SMILES	RORg inh	Luc counter	Gal4-VP16 FLuc
COc1ccc2c(c1)Cc1sc(NC(=O)c3ccccc3)nc1-2	11µM*	-6%	-26%
O=C(NC1CCCCC1)C(c1cccs1)N(C(=O)c1ccccn1)c1ccccc1 (stereo not given)	29%	-2%	-11%
Cc1ccc(N2C(=O)N(C(C)C)C(C)(C)CC2(C)O)cc1 (stereo not given)	-22%	x	1%
COc1ccc(/C=C/C(=O)NC(=S)NNC(=O)Cc2cccs2)cc1OC	u	-2%	-14%
CCCCC(=O)NC(=S)Nc1ccccc1C(=O)Nc1ccccc1	-29%	-8%	-1%
COc1cccc(N2CCN(C(=S)Nc3cccc(C)c3)CC2)c1	7.1µM*	2%	-28%

Bioassay records from PubChem BioAssay.
